Laboratory results as given in PubChem BioAssay (NCATS).
Inconclusive results are not listed. Calls of active or inactive are those of the source. Calls come from the whole dose curve; as a rule, active = well fitted cell-killing curve with a large enough effect; inconclusive = small, poorly fitted or top-dose-only effect, or effect the other way; inactive = flat fitted curve, though single readings scatter.

Key:
Assay in all cases: Primary qHTS to identify gynecologic anti-cancer compounds using libraries of approved drugs and bioactive compounds (AID 1345084); note: nearly all actives have a fitted effect of over 55% in size
[1] = system: Hek293T; details: Gynecologic cancer cell panel viability, ATPlite luminescence, 48 h, control line for the selectivity index; series mostly up to 57.5 µM
Summary of the method: (§1)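 ATP-based viability (ATPlite), 1,000 cells/well, 16 h pre-incubation, 48 h compound at 37 C, 5% CO2, 15 min RT before read.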

[2] = system: JEG-3; details: Gynecologic cancer cell panel viability, ATPlite luminescence, 48 h; series mostly up to 57.5 µM
Summary of the method: as §1

[3] = system: OV90; details: Gynecologic cancer cell panel viability, ATPlite luminescence, 48 h; series mostly up to 57.5 µM
Summary of the method: as §1

[4] = system: PA-1; details: Gynecologic cancer cell panel viability, ATPlite luminescence, 48 h; series mostly up to 57.5 µM
Summary of the method: as §1

[5] = system: SKOV3; details: Gynecologic cancer cell panel viability, ATPlite luminescence, 48 h; series mostly up to 57.5 µM
Summary of the method: as §1

[6] = system: Tov-21-G; details: Gynecologic cancer cell panel viability, ATPlite luminescence, 48 h; series mostly up to 57.5 µM
Summary of the method: as §1

[7] = system: Tov112D; details: Gynecologic cancer cell panel viability, ATPlite luminescence, 48 h; series mostly up to 57.5 µM
Summary of the method: as §1
% is set by controls: 0 for no effect and ±100 for the full control effect.

C=CC(C)(O)CO[C@@H]1O[C@H](CO)[C@@H](O)[C@H](O)[C@H]1O (some centres not stated)
inactive: Potency [1] | Potency [2] | Potency [3] | Potency [4] | Potency [5] | Potency [6] | Potency [7]

CC(C)(O)/C=C1/C(=O)C(C)(C)C(=O)C(C)(C)C1(O)O[C@@H]1O[C@H](COC(=O)c2cc(O)c(O)c(O)c2)[C@@H](O)[C@H](O)[C@H]1O (some centres not stated)
inactive: Potency [1] | Potency [2] | Potency [3] | Potency [4] | Potency [5] | Potency [6] | Potency [7]

CC(C)CNC(=O)/C=C/CCCCc1ccc2c(c1)OCO2
inactive: Potency [1] | Potency [2] | Potency [3] | Potency [4] | Potency [5] | Potency [6] | Potency [7]

CCC/C=C/C(=O)O[C@H]1CC(C)(C)CC2[C@]13[C@H](O)O[C@@]21CCC2[C@@]4(C)CC[C@H](O[C@@H]5O[C@H](C(=O)O)[C@@H](O)[C@H](O[C@@H]6O[C@H](CO)[C@H](O)[C@H](O)[C@H]6O[C@@H]6O[C@@H](C)[C@H](O)[C@@H](O)[C@H]6O[C@@H]6OC[C@](O)(CO)[C@H]6O)[C@H]5O[C@@H]5O[C@H](CO)[C@H](O)[C@H](O)[C@H]5O)C(C)(C)C4CC[C@@]2(C)[C@]1(C)C[C@H]3OC(C)=O (some centres not stated)
inactive: activity change, negative = cytotoxicity [1] -6.65% [at 6.55 µM] | activity change, negative = cytotoxicity [2] -6.17% [at 6.55 µM] | activity change, negative = cytotoxicity [3] -0.93% [at 6.55 µM] | activity change, negative = cytotoxicity [4] -0.307% [at 6.55 µM] | activity change, negative = cytotoxicity [5] 13% [at 6.55 µM] | activity change, negative = cytotoxicity [6] 0.0885% [at 6.55 µM] | activity change, negative = cytotoxicity [7] 1.84% [at 6.55 µM]

O=c1ccn([C@@H]2O[C@H](CO)[C@@H](O)[C@H]2O)c(=O)[nH]1
inactive: Potency [1] | Potency [2] | Potency [3] | Potency [4] | Potency [5] | Potency [6] | Potency [7]

COc1c(C)c(OCC=C(C)C)cc2c1C(=O)NC2=O
inactive: Potency [1] | Potency [2] | Potency [3] | Potency [4] | Potency [5] | Potency [6] | Potency [7]

COc1cccc2c1CCC[C@H]2CN(C)CCc1ccc2ccoc2c1
inactive: Potency [1] | Potency [2] | Potency [3] | Potency [4] | Potency [5] | Potency [6] | Potency [7]

COC1CC(=O)CCC(C)OC(=O)CC1O (configuration not stated)
inactive: Potency [1] | Potency [2] | Potency [3] | Potency [4] | Potency [5] | Potency [6] | Potency [7]

NCCOCCOCCNC(=O)Cc1ccc(Nc2nc(NCc3ccc(F)cc3)nc(NCC3CCCCC3)n2)cc1
inactive: Potency [1] | Potency [2] | Potency [3] | Potency [4] | Potency [5] | Potency [6] | Potency [7]

COc1cc(/C=C/C(=O)OC2CC(OC(C)=O)C(OC(C)=O)C3C2CCC2C(=O)OC(c4ccoc4)CC23C)ccc1O[C@@H]1O[C@H](CO)[C@@H](O)[C@H](O)[C@H]1O (some centres not stated)
inactive: Potency [1] | Potency [2] | Potency [3] | Potency [4] | Potency [5] | Potency [6] | Potency [7]

COc1cc(C(O)C(CO)Oc2ccc(CCCO[C@@H]3O[C@@H](C)[C@H](O)[C@@H](O)[C@H]3O)cc2OC)ccc1O (some centres not stated)
inactive: Potency [1] | Potency [2] | Potency [3] | Potency [4] | Potency [5] | Potency [6] | Potency [7]

CC1=C2C=C(CO)C(CO)CCC2(C)CCC1=O (configuration not stated)
inactive: Potency [1] | Potency [2] | Potency [3] | Potency [4] | Potency [5] | Potency [6] | Potency [7]

CO/N=C(/C(=O)N[C@@H]1C(=O)N2C(C(=O)O)=C(CSC(=O)c3ccco3)CS[C@H]12)c1csc(N)n1
inactive: Potency [1] | Potency [2] | Potency [3] | Potency [4] | Potency [5] | Potency [6] | Potency [7]

C/C(=C\CCC(C(=O)O)C1CCC2(C)C3=C(CCC12C)C1(C)CCC(=O)C(C)(C)C1CC3)C(=O)O (configuration not stated)
inactive: Potency [1] | Potency [2] | Potency [3] | Potency [4] | Potency [5] | Potency [6] | Potency [7]

C=C1C(=O)O[C@H]2[C@H]1[C@@H](OC(=O)C(C)CO)C[C@@]1(C)[C@H](O)CCC(=O)[C@H]21 (some centres not stated)
inactive: Potency [1] | Potency [2] | Potency [3] | Potency [4] | Potency [5] | Potency [6] | Potency [7]

COc1cc(C2OCC3C(c4ccc(OC5OC(CO)C(O)C(O)C5O)c(OC)c4)OCC23)ccc1O (configuration not stated)
inactive: Potency [1] | Potency [2] | Potency [3] | Potency [4] | Potency [5] | Potency [6] | Potency [7]

CCOc1c2c(c(OCC)c3ccccc13)C(=O)N(c1ccc(CC(=O)NS(=O)(=O)c3ccccc3)cc1)C2
inactive: Potency [1] | Potency [2] | Potency [3] | Potency [4] | Potency [5] | Potency [6] | Potency [7]

CCC[C@@H]1C[C@@H](C(=O)N[C@H](C(C)Cl)[C@H]2O[C@H](SC)[C@H](O)[C@@H](O)[C@H]2O)N(C)C1 (some centres not stated)
inactive: Potency [1] | Potency [2] | Potency [3] | Potency [4] | Potency [5] | Potency [6] | Potency [7]

CNC(=O)Nc1ccc(OC)c(NC(=O)NC(=O)c2cc(F)c(F)cc2Cl)c1
inactive: Potency [1] | Potency [2] | Potency [3] | Potency [4] | Potency [5] | Potency [6] | Potency [7]

C[C@@H]1O[C@@H](O[C@H]2[C@H](O)[C@@H](C(=O)O)O[C@@H](O[C@H]3CC[C@@]4(C)C(CC[C@]5(C)C4CC=C4C6CC(C)(C)CC[C@]6(C(=O)O)CC[C@]45C)C3(C)C)[C@@H]2O[C@@H]2O[C@H](CO)[C@@H](O)[C@H](O)[C@H]2O)[C@H](O)[C@H](O)[C@H]1O (some centres not stated)
inactive: activity change, negative = cytotoxicity [1] -9.05% [at 11.6 µM] | activity change, negative = cytotoxicity [2] -1.5% [at 11.6 µM] | activity change, negative = cytotoxicity [3] -2.55% [at 11.6 µM] | activity change, negative = cytotoxicity [4] -11.5% [at 11.6 µM] | activity change, negative = cytotoxicity [5] -1.84% [at 11.6 µM] | activity change, negative = cytotoxicity [6] 0.088% [at 11.6 µM] | activity change, negative = cytotoxicity [7] 0.16% [at 11.6 µM]

CC1OC(OC2C(O)C(C(=O)O)OC(OC3CCC4(C)C(CCC5(C)C4C=CC4=C6CC(C)(C)CC(O)C6(C)CCC45C)C3(C)C)C2OC2OCC(O)C(O)C2O)C(O)C(O)C1O (configuration not stated)
inactive: activity change, negative = cytotoxicity [1] -1.86% [at 11.6 µM] | activity change, negative = cytotoxicity [2] 0.12% [at 11.6 µM] | activity change, negative = cytotoxicity [3] 1.31% [at 11.6 µM] | activity change, negative = cytotoxicity [4] 8.55% [at 11.6 µM] | activity change, negative = cytotoxicity [5] 1.68% [at 11.6 µM] | activity change, negative = cytotoxicity [6] 7.57% [at 11.6 µM] | activity change, negative = cytotoxicity [7] 16.2% [at 11.6 µM]

CCOc1ccc(C(Nc2ccccn2)c2ccc3ccc(C)nc3c2O)cc1C (configuration not stated)
inactive: Potency [1] | Potency [2] | Potency [3] | Potency [4] | Potency [5] | Potency [6] | Potency [7]

C=C1[C@H]2CC[C@]3(O)[C@@](CC[C@@H]4[C@](C)(C(=O)O)CCC[C@]43C)(C2)[C@H]1OC(=O)/C(C)=C\C
inactive: Potency [1] | Potency [2] | Potency [3] | Potency [4] | Potency [5] | Potency [6] | Potency [7]

CC(/C=C/C1(O)C(C)CC(O)CC1(C)C)OC1OC(CO)C(O)C(O)C1O (configuration not stated)
inactive: Potency [1] | Potency [2] | Potency [3] | Potency [4] | Potency [5] | Potency [6] | Potency [7]

CC(=O)Oc1cc2c(s1)CCN([C@H](C(=O)C1CC1)c1ccccc1F)C2
inactive: Potency [1] | Potency [2] | Potency [3] | Potency [4] | Potency [5] | Potency [6] | Potency [7]

CC(C)c1nc(N(C)S(C)(=O)=O)nc(-c2ccc(F)cc2)c1/C=C/[C@@H](O)C[C@@H](O)CC(=O)O
inactive: Potency [1] | Potency [2] | Potency [3] | Potency [4] | Potency [5] | Potency [6] | Potency [7]

COc1cc(C(=O)OC[C@H]2O[C@H](O[C@@]3(CO)O[C@@H](CO)[C@H](O)[C@H]3O)[C@H](O)[C@@H](O)[C@@H]2O)ccc1O
inactive: Potency [1] | Potency [2] | Potency [3] | Potency [4] | Potency [5] | Potency [6] | Potency [7]

CC(C)c1ccc(CC(=O)N2CCC[C@@H](c3cccc(OC(C)(C)C(=O)O)c3)C2)cc1
inactive: Potency [1] | Potency [2] | Potency [3] | Potency [4] | Potency [5] | Potency [6] | Potency [7]

C[C@]12CCC(=O)C=C1[C@@H](O)C[C@@H]1[C@@H]2[C@@H](O)C[C@@]2(C)[C@H]1CC[C@]2(O)C(=O)CO
inactive: Potency [1] | Potency [2] | Potency [3] | Potency [4] | Potency [5] | Potency [6] | Potency [7]

C=CC1C(O[C@@H]2O[C@H](CO)[C@@H](O)[C@H](O)[C@H]2O)OC=C(C(=O)OC)C1Cc1nccc2c1[nH]c1ccccc12 (some centres not stated)
inactive: Potency [1] | Potency [2] | Potency [3] | Potency [4] | Potency [5] | Potency [6] | Potency [7]

CN1C(=O)c2ccccc2NC(=O)[C@]12O[C@@H]2c1cccc(O)c1
inactive: Potency [1] | Potency [2] | Potency [3] | Potency [4] | Potency [5] | Potency [6] | Potency [7]

CC1CCC2C(C(=O)O)=CC3C(O)C(C)(C)CC123 (configuration not stated)
inactive: Potency [1] | Potency [2] | Potency [3] | Potency [4] | Potency [5] | Potency [6] | Potency [7]

O=C(O)[C@H]1CCCC[C@H]1C(=O)N1CCc2ccccc2[C@H]1CN1C(=O)c2ccccc2C1=O
inactive: Potency [1] | Potency [2] | Potency [3] | Potency [4] | Potency [5] | Potency [6] | Potency [7]

C=C1C2(CCC(=O)OC2(C)C)CC(OC(=O)/C(C)=C/C)C2(C)C13OC14C(=O)OC(C)(C(=O)C12C(=O)OC4C)C3OC(C)=O (configuration not stated)
inactive: Potency [1] | Potency [2] | Potency [3] | Potency [4] | Potency [5] | Potency [6] | Potency [7]

CC(=O)O[C@@H]1[C@H]2[C@@H](OC(=O)c3ccccc3)[C@@H](C)C[C@]2(O)[C@H](OC(C)=O)[C@@]2(C)[C@@H]3CC(C)(C)C(=O)[C@]3(OC(C)=O)C[C@@]12C
inactive: Potency [1] | Potency [2] | Potency [3] | Potency [4] | Potency [5] | Potency [6] | Potency [7]

C=C1[C@H]2[C@H](O[C@@H]3O[C@H](COC(=O)/C=C/c4cc(OC)c(O)c(OC)c4)[C@@H](O)[C@H](O)[C@H]3O)OC=C(C(=O)O)[C@H]2C[C@@H]1O
inactive: Potency [1] | Potency [2] | Potency [3] | Potency [4] | Potency [5] | Potency [6] | Potency [7]
